± gives the standard deviation.
Test system: EfPiwi piRISC loaded with L1MC piRNA (26 nt)
Experiment: pre-steady-state target cleavage rate (min^-1); auxiliary factor: none (no Gtsf1); guide: L1MC piRNA 5'p-UAACUAAAUACUAUGCAAGCUGUAGG; MIWI and MILI are mouse PIWI proteins and EfPiwi is from a freshwater sponge; tags in brackets are library labels; higher = faster piRNA-guided slicing of the target
Description: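 Cleave-'n-Seq: a library of target RNAs (target site in constant flanks) at […] was incubated with 1 nM active freshwater sponge Ephydatia fluviatilis Piwi piRISC (synthetic 5'-monophosphorylated piRNA guide) with or without 500 nM EmGtsf1 at 33 °C for 1 min to 16 h. Uncleaved targets were sequenced and the pooled three trials fitted to a burst-and-steady-state model to give the pre-steady-state cleavage rate (min^-1). Sequence is the target site only. Fits with R² ≤ 0 are excluded.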

pre-steady-state target cleavage rate, 0.0132 ± 0.0071:
UCCUGGAUCAGCUUGCAUAGUAUCUUAGUUA

pre-steady-state target cleavage rate, 0.00497 ± 0.0037:
UCCUCCUACAGCUUGGAUACUAUUUAGUUA

pre-steady-state target cleavage rate, 0.00759 ± 0.0041:
UCCUGGAUCAGCUUGCAUAGUAUUAUAGUUA

pre-steady-state target cleavage rate, 0.00878 ± 0.005:
UCCUGGAAGAGCUUGCUUAGUAUUUAGUUA

pre-steady-state target cleavage rate, 0.0117 ± 0.0058:
UCCUGGAUCAGCUUGCAUAGUAUAUAGUUA

pre-steady-state target cleavage rate, 0.00448 ± 0.0039:
UCCUGGAUGAGCUUGCAUAGUACUUAGUUA

pre-steady-state target cleavage rate, 0.00427 ± 0.0042:
UCCUGGAUGUGCUUGCGUAGUAUUUAGUUA

pre-steady-state target cleavage rate, 0.00968 ± 0.0057:
UCCUGGUUACAGCUUGCAUAGUAUUUAGUUA

pre-steady-state target cleavage rate, < 0.0001:
UCCUCCUACAGCUUGCAUAGAAUUUUCAAA
UCCUGCUACAGCUUGCAUAGUAUUAUGAAA
UCCUGGAUCAGGAAGCAUAGUAUUUUCAAA
UCCUGGAUGUCGAACGUUAGUAUUUAUGUUA
UCCUGGAUGUCGAUGCAUCAGUAUUUAGUUA
UCCUGGAUGUCCUUCGAUAGUAUUUAGUUA
UCCUGGAUGUCGAACGUAAGAAUUUAGUAA
UCCUGGAUGUCGAUGCAUAGUAUUUACAAA
UCCUGGAUGUCGAACGUAUCUAUUUAGAAA [g4:g10:cont:t1A]
UCCUGGAUGUCGAAGCAUAGUAUUUGUUA
UCCUGGAUGUCCUUGCAUACUAUUUAGAUA
UCCUCCUACAGCUUCGUUAGUAUUUAGAAA
UCCUGGAUGUCGAAGCAUAGUUAAAUCAAA [g10:g16:cont:t1A]
UCCUGGAUGUCGAACGUUAGUAUUUAGAUUA
UCCUGGAACUCGUUGCAUAGUAUUUAGUUA
UCCUGGAUGUCCUUCCAUAGUAAUUAGUUA
UCCUGGAUGUCGAAGCAUAGUAUAUUAGUUA
UCCUGGAUGUCGAACGUUAGUUUAUAGUUA
UCCUGGAUGUCGAACGUAUGUCUUUAGUUA
UCCUGGAUCAGCUUGGAUACUAUUUAGUUA
UCCUGGAACAGCUUGGAUUGUAUUUAGUUA
UCCUGGAUGUCGAACCUUAGUAUUUAGUUA
UCCUCCUACAGCUUGCAAUCUAUUUUCAAA
UCCUGGAACACCUUGCAUAGUAUUUUCAAA
UCCUGGAUGUCGAACGUUAGUCAUUUAGUUA
UCCUGGAUCAGCUUGGAUAGUAUUUACAAA
UCCUGGAUGUCGAAGAAUAGUAUUUAGUUA
UCCUGGAUGUCGAACGUAUGUAUAUUAGUUA
UCCUGGAUGAGCUUGCAUAGUAAUUAGAAA
UCCUGGUACAGCUUGCAUAGUAUAUACUUA
UCCUGGAUGUCGAACGUUAGUAUUUAGAUA

pre-steady-state target cleavage rate, 0.0249 ± 0.011:
UCCUGGAUGAGCUUGCAUAGUAUUAUAGUUA
